Data as given in the supplement of paper PMC5499739.
In all, about 16,000 sequences were measured (“Z-score”: median about -0.37, highest 2% from about 3.1 on). This excerpt belongs to a sample that is enriched for the highest values.

What follows are sequences tested on RBM10 RRM1-ZnF-RRM2 (GST-tagged construct) (assay: RNAcompete 7-mer binding Z-score; higher = stronger binding preference).
Method: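 RNAcompete: 20 pmol GST-tagged RBM10 RNA-binding constructs were incubated with a designed RNA pool of about 241,000 sequences up to 41 nt (1.5 nmol) on glutathione beads for 30 min at 4 °C and washed. Bound RNAs were identified by microarray hybridisation. Each RNA 7-mer is scored by a one-sided Z-score of its enrichment, computed over probes that contain the 7-mer within longer pool sequences.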

Sequence	RNAcompete 7-mer binding Z-score
CGGCACA	0.133
GCGGCUA	0.21
AGCAUUU	-0.726
GUGGCGC	1.46
AGCUUCG	-0.795
ACGGGUA	2.22
GAAGGAU	3.32
AGAAGGA	4.29
GGUGGAG	3.9
CAUAACU	-0.592
GAGCGGC	1.42
GGGGGUC	2.06
GUGGAAA	2.46
AAGGGCG	3.12
CGGGGUC	1.9
GGGGAUU	2.36
CUGGGGC	0.956
GAUGGGA	3.8
GGGCGAC	1.94
CGCUAAU	-0.628
GCUCUCA	-0.526
UGAAGGC	1.21
GACAAGC	-0.0233
CCGGCAC	-0.388
UAUCUAC	-0.548

Sequence	RNAcompete 7-mer binding Z-score
GCGGGGU	3.77
CUUCUGC	-0.959
UCACCAA	-0.65
GAUAUGC	-0.078
GAGCCCC	-0.581
AGGAGUG	2.8
GGGCGGU	2.58
AUGACCC	-0.57
GGUAAUU	0.789
CGAGCGU	0.166
AGACAGG	1.72
GGUGAAA	1.83
UGGGAUU	1.63
GUCGUCC	-0.377
CAGGAAA	1.26
AGGAGGU	2.71
GGGGUAC	2.82
CUUUACG	-0.81
ACGUGGG	2.48
GUCAGUU	-0.289
UGAUUCC	-0.668
CUCGAAG	-0.318
AAUAGGC	0.924
GCAUCGA	-0.22
UCUUUAA	-0.803

Sequence	RNAcompete 7-mer binding Z-score
AGCAAGU	-0.0343
GGAGGAA	3.08
AGGGACG	2.37
GAGCGGA	3.55
GUGGAGC	2.47
UGAGGGU	3.92
GCGCGGC	0.811
UAGGAAA	1.6
CCGGAGG	0.876
CUGGGGU	1.79
CGGAUCA	0.578
AUGGGUU	2.86
GUUAACU	-0.398
UUCAUUU	-0.737
UAAGGAU	1.55
UGGGACG	2.27
AUCGGCG	0.337
GCUUGUG	-0.479
ACUGGGG	1.58
ACGGGAU	1.88
GAGGGUG	3.5
AAAGGAA	3.51
AGGAUAA	1.21
CACAGGG	2.49
CAUUUCU	-0.872

Sequence	RNAcompete 7-mer binding Z-score
CGUAGAG	0.636
GGGUUGA	3.53
UGUGGGA	2.96
CAUUCUC	-0.857
UUGGGGU	2.84
GCUUCCG	-0.799
CGGGGUA	3.42
GAGGGAA	3.6
AGGGGAA	3.56
AUGAGGU	1.83
AAUGGGU	4.1
UUAAGGA	0.982
CUCCGAC	-0.664
UCGUUCA	-0.508
UGAAGCG	0.581
CACCAUC	-0.734
CGGAUAU	0.348
CGGGGAA	2.76
AAAAGGG	3.58
GAGGGUA	4.4
GGGUAGG	4.42
UGUACUU	-0.715
GUGGGUA	3.07
CACGGGG	2.77
AGUAAGU	0.188

Sequence	RNAcompete 7-mer binding Z-score
GGGCGAA	2.68
GGUGCCC	0.0495
CAGGGUA	2.88
AUGCGCG	-0.0889
AAAUGGG	4.04
GGUGGAU	2.46
GAAAUCU	-0.46
AAGUGGA	3.2
GUGGGCA	3.48
AUGGUGC	0.789
ACGAGGC	0.742
UAAAGGA	1.64
GAAGGUG	4.37
GUCCUGC	-0.606
UUAGCUC	-0.781
GCUCGCA	-0.373
CAUCCCA	-0.486
UUCUUAU	-0.744
CAAUGGG	3.4
CUGUGUA	-0.417
UGAGGGA	4.05
AGCGGGC	1.57
UGGAGGA	2.95
UGAUGGU	1.26
AGAAGAA	1

Sequence	RNAcompete 7-mer binding Z-score
AGAAGAG	1.61
CGCGUGG	1.41
GAGGUGU	2.31
UCAGAGU	0.0786
UAUGGGG	3.19
AAGGUGC	2.55
GGGGGCA	2.33
UCAUACA	-0.464
UGGUUAG	1.94
CCAGGGG	1.43
UCUUAGC	-0.817
UUGGGUC	1.03
GCGGGAA	2.5
AUGGAGG	4.33
AGGAGGA	2.22
CGAAUGG	1.4
UUCAAUA	-0.151
UCUAAUG	-0.577
UCCAGCC	-0.799
GUGGGGU	4.45
GGUUAGC	1.03
GUCGUCU	-0.417
UGGUGUG	2.21
GCUCGAC	-0.53
AAAAUGG	2.68

Sequence	RNAcompete 7-mer binding Z-score
CGGGUAG	2.23
AAAACGU	-0.0197
CGGGGGU	3.06
UCAGGGG	1.46
CGAACUC	-0.719
AGGGUUG	3.34
GUUAGGC	1.25
AUAAGGU	1.74
GGGAAAG	4.49
GCCAUGU	-0.632
GGCUCAA	-0.122
UUCCCUG	-0.737
UGUGGGU	2.9
GAGGUGG	3.37
GAUAGGA	3.17
ACAGGGG	3.19
GGGUGCG	2.85
AAUAGGA	1.57
UAAAGCC	-0.661
GGGGGUU	3.29
CUUUAUA	-0.752
UAGAGGG	3.16
GGAUAGC	2.07
AUUACAC	-0.537
GGGACCA	1.9

Sequence	RNAcompete 7-mer binding Z-score
GGUAUGU	1.33
UGUUUUU	-0.46
AAGGAGU	3.12
UUGUGGG	2.44
CCAGGGU	1.18
GGCAAGG	3.47
ACGGGGG	3.19
UGCAUAU	-0.49
GAAAAAG	1.52
AGGGCUA	1.17
CGCUGGA	-0.027
GAGGGUC	1.39
GUUAGGG	3.65
AGGAAGU	1.21
GCCGGGG	1.4
AAGGGCA	3.44
GGUAAAG	3.35
UAUGUCC	-0.785
CGAUAAU	-0.256
GCGGUAU	0.574
CGUUCUC	-0.763
CGUGGGC	2.21
AGCGCUG	-0.0889
AAUGGUC	0.822
CGGAAAA	0.854

Sequence	RNAcompete 7-mer binding Z-score
GUGGAAC	1.73
GAGGUAA	2.53
CGUGGGG	3.57
CCGGGUA	0.814
AAACUUU	-0.752
GCAAGGA	2.65
AUAGGGA	2.9
AUGCAUC	-0.362
AGCUCAG	-0.486
AAAUGGA	3.34
CGUGAGG	1.73
CAUGCUU	-0.861
UGAAGGU	2.14
GGUUGGG	4.42
GCGGGUU	2.54
AGGUGGU	2.19
GGGUGGA	4.54
ACAAGGA	1.94
UAGGGUC	2.16
UCACAAG	-0.256
UGGGUAA	2.38
GGAACGG	4.03
ACGGGGC	2.37
AGGGUUC	0.996
ACAAUCU	-0.795

Sequence	RNAcompete 7-mer binding Z-score
CGAUGUU	-0.657
GACGGGG	2.79
CUGGGAU	0.964
UAGGAGC	1.74
CGCAACU	-0.825
AUCAGCA	-0.395
UGAGCAU	-0.0634
GGUGAGG	4.3
GAGUAGU	0.68
CGGGUUG	2.32
CUUUCGC	-0.967
GUGGGGG	4.18
AAGCAGA	0.672
AAGGUGG	4.32
AACCACA	-0.275
UAGGUAG	2.27
UGGGGCG	2.66
CCGCUAG	-0.588
CGGGGUU	2.23
UGGAGUG	2.72
GACGGCG	0.836
AAAAUUU	-0.544
CACCCUG	-0.89
UCGGAUG	0.512
ACAAGGG	3.52

Sequence	RNAcompete 7-mer binding Z-score
UGAGCCC	-0.435
UGGAGGU	3.02
ACGGGGU	3.8
GGUUGGC	2.03
ACCCAGC	-0.785
CAUUUGC	-1.04
AUGGGCU	1.51
UGGGGAU	3.05
AAAAAGG	2.19
AUGGGGA	4.23
ACAGGGA	3.47
AUGAGGG	4.32
GGUGGAA	3.71
UGGUAGU	0.585
GGGUGUA	3.09
CGGGUAA	1.81
GUAGGAC	1.86
UCUGUGG	0.199
UACACCC	-0.77
UGACACA	-0.315
AAGGAAG	4.04
GGGUGCA	3
CACUGAG	-0.209
CGGGAGG	2.96
CGGUUGA	0.876

Sequence	RNAcompete 7-mer binding Z-score
AGGGGGC	1.4
GCAGGGU	3.35
AGGGGUU	2.42
CGGUAGA	1.01
GCGUGUC	-0.235
UGGUAAG	1.73
GAUUGGG	3.64
GGGGAUA	3.16
CGUUGGA	0.548
GGGAAUG	3.43
AAGCGGU	1.03
CGGCGGG	1.97
CAAGGAU	1.42
ACACAUG	-0.0962
UUCCACA	-0.508
GUUAUCU	-0.395
AUAGGGC	2.14
GAAGUCG	0.428
UUAGCGC	-0.617
AAGAUAA	-0.0233
UGGGAGU	1.95
AAGGGCU	1.39
GGCGAAA	1.35
CGUAGGG	2.3
AGGGUCU	0.559

Sequence	RNAcompete 7-mer binding Z-score
UCAAUGG	1.28
AGUCCAA	-0.464
CAAAGAU	-0.282
CUGUCCU	-0.817
ACGGGAA	2.76
UGGAACG	1.92
UGGUGGG	4.04
AUAAGGG	3.85
GGGUGGC	2.45
AAGGGAU	3.44
AACCCUU	-1.03
UGCGCUU	-0.744
CGGAGGC	1.24
AAGAGGG	3.05
AAGGAAA	3.21
ACUGCCC	-0.439
AAGGAGG	4.62
AGUGGGG	4.66
ACAGUAA	0.0677
ACUAUAU	-0.544
GAGUGGA	3.07
GGAGGUU	2.23
UUUAGGG	1.51
AGGGUAA	4.77
UUCGGCU	-0.61

Sequence	RNAcompete 7-mer binding Z-score
UGGGAAG	3.99
CGAGGCG	1.5
GUAAGGC	2.12
GUGGAAG	3.47
ACAUGGA	1.76
GGCCAUG	0.181
UUUGCCG	-0.766
UUUCGAU	-0.664
AAGGGAA	4.17
AGUGGUG	2.24
AUUUUCU	-0.803
AACUUUA	-0.679
UGGGGUU	2.78
AAAGGUA	3.53
CUGAAGG	0.902
GACCGAU	-0.479
ACGGGUG	3.24
ACUAGGC	-0.235
AUCGCAA	-0.388
GCCUAUU	-0.901
AUGGGCG	3
AACAGUG	0.654
AUCCCUC	-0.759
AAGGUGA	3.62
GGGGGAA	2.61

Sequence	RNAcompete 7-mer binding Z-score
CUGACGG	0.243
GUGGGUC	2.4
UACCCCU	-0.65
CCAAGGG	1.05
CGGGAAC	1.5
GAGGAAU	1.71
GUAGGUG	3.25
GCCAGCA	-0.205
UCAAUUC	-0.752
GCAUUUA	-0.661
AGGGGAG	2.52
CGGGUUU	1.01
CCAUAGA	-0.464
UCAUAUC	-0.613
GAUGGGG	4
AUGCUCA	-0.766
UAGCGAG	0.694
GGUGAGA	2.68
